{"source": "paper PMC4552634", "about": "“A New Set of Chemical Starting Points with Plasmodium falciparum Transmission-Blocking Potential for Antimalarial Drug Discovery” (PLoS ONE, 2015)", "note": "Screen size: about 13,000 compounds; about 3,200 (25%) showed an effect of 50% or more. The list shows a part of the results."}
{"tested_on": "P. falciparum stage V gametocytes", "parameters": "BacTiter-Glo ATP luminescence viability of purified stage V gametocytes in 384-well plates, per cent inhibition versus DMSO", "conditions": "48 h, 5 µM; inhibitor", "units": {"% Inhibition": "%"}}
{"smiles": "CCc1ccc(NC(=O)c2ccc(CN3CCCN(Cc4cccc(C)c4)CC3)cc2)cc1", "note": "[TCMDC-136440]", "% Inhibition": -10.99}
{"smiles": "CC1CCCN(C(=O)C(C)Nc2cc(Cl)ccc2N2CCOCC2)C1", "note": "(stereo not drawn) [TCMDC-125110]", "% Inhibition": 85}
{"smiles": "CNCCCNc1ccnc2cc(Cl)ccc12", "note": "[TCMDC-125233]", "% Inhibition": 36.92}
{"smiles": "O=C(Nc1ccccc1)N1CCOC(CCN2CCC(F)(F)CC2)(c2ccc(Cl)c(Cl)c2)C1", "note": "(stereo not shown) [TCMDC-135565]", "% Inhibition": -12.88}
{"smiles": "Cc1cc(N(C)C)nc(Nc2ccc(NC(=O)c3c(F)cccc3F)cc2)n1", "note": "[TCMDC-124977]", "% Inhibition": 1.948}
{"smiles": "Cc1nnc(Sc2ncnc3scc(-c4ccc(F)cc4)c23)s1", "note": "[TCMDC-125239]", "% Inhibition": 77.07}
{"smiles": "COc1ccc(CN=C(N)Nc2nc(-c3ccc(OCCCn4ccnc4)cc3)cs2)cc1", "note": "[TCMDC-138934]", "% Inhibition": 9.829}
{"smiles": "CN1CCN(CCCCCNc2c3ccccc3nc3ccccc23)CC1", "note": "[TCMDC-137541]", "% Inhibition": 96.5}
{"smiles": "O=C(Nc1cccc(Cl)c1)OC1CCCN2CCCCC12", "note": "(stereo not shown) [TCMDC-132073]", "% Inhibition": 14.89}
{"smiles": "N#Cc1c(N2CCN(c3ccc(F)cc3)CC2)nc(N)c2c(N)nc3c(c12)CC(=O)N3C1CC1", "note": "[TCMDC-124490]", "% Inhibition": 43.84}
{"smiles": "COc1ccc2nc(-c3ccccc3)cc(NCCCNc3cc(-c4ccccc4)nc4ccc(OC)cc34)c2c1.Cl", "note": "[TCMDC-137734]", "% Inhibition": 124.9}
{"smiles": "COc1cccc(-c2ccc3c(-c4cccc(NC(C)=O)c4)cnc(N)c3c2)c1", "note": "[TCMDC-134562]", "% Inhibition": 29.05}
{"smiles": "OC1CCCN(Cc2cccc(-c3ccc(-c4nc5ccccc5[nH]4)cc3)c2)C1", "note": "(stereo not shown) [TCMDC-133817]", "% Inhibition": -22.44}
{"smiles": "O=C(Nc1ccc(NC2=NCCN2)cc1)c1ccc(C(=O)Nc2ccc(NC3=NCCN3)cc2)cc1", "note": "[TCMDC-137799]", "% Inhibition": 30.06}
{"smiles": "COc1cc(/C=N/Nc2nc(Nc3ccccc3)nc(Nc3ccccc3)n2)ccc1OCc1ccccc1[N+](=O)[O-]", "note": "[TCMDC-125793]", "% Inhibition": 59.87}
{"smiles": "Cc1ccccc1C1CCN(C2CCC(NC(=O)/C=C/c3cccc(Cl)c3F)CC2)CC1", "note": "(stereo not shown) [TCMDC-133513]", "% Inhibition": -35.56}
{"smiles": "CCC(C(C)C)n1ccc2c3c(N)nc(N)nc3ccc21", "note": "(stereo not shown) [TCMDC-137872]", "% Inhibition": 10.31}
{"smiles": "Oc1ccc(CN2CCN(CCOC(c3ccc(F)cc3)c3ccc(F)cc3)CC2)cc1Cl", "note": "[TCMDC-135691]", "% Inhibition": 8.088}
{"smiles": "CC[C@H]1CN2CC[C@@H]1C[C@H]2[C@H](O)c1cc(N2CCC(CO)CC2)nc2ccc(OC)cc12", "note": "[TCMDC-141418]", "% Inhibition": 34.66}
{"smiles": "Cc1cccc2nc(-c3ccc(-c4ccc(CN5CCCCC5CO)cc4)cc3)[nH]c12.O=C(O)C(F)(F)F", "note": "(stereo not shown) [TCMDC-133824]", "% Inhibition": 10.09}
{"smiles": "CC(CN1CCN(C)CC1)C(=O)Nc1cccc(-c2ccc(-c3nc4ccc(C(F)(F)F)cc4[nH]3)cc2)c1", "note": "(stereo not drawn) [TCMDC-137152]", "% Inhibition": 80.48}
{"smiles": "CS(=O)(=O)NCCCNCc1ccc(-c2ccc(-c3nc4cc(C(F)(F)F)ccc4[nH]3)cc2)cc1.O=C(O)C(F)(F)F", "note": "[TCMDC-133080]", "% Inhibition": -31.8}
{"smiles": "CCOC(=O)c1cc(Cl)ccc1OCCCON1C(N)=NC(N)=NC1(C)C", "note": "[TCMDC-131705]", "% Inhibition": -0.9845}
{"smiles": "Cc1cc(NCCC(=O)Nc2ccccc2)nc(NCCc2cccs2)n1", "note": "[TCMDC-134872]", "% Inhibition": 26.35}
{"smiles": "CCOc1cc(C(=O)NCc2ccc(Cl)c(Cl)c2)ccc1-c1nc2ccc(Cl)cc2[nH]1", "note": "[TCMDC-140903]", "% Inhibition": 96.39}
{"smiles": "CC(=O)Nc1cccc(C(=O)Nc2cccc(-c3ccc(-c4nc5cc(F)ccc5[nH]4)s3)c2)c1", "note": "[TCMDC-132142]", "% Inhibition": 5.899}
{"smiles": "O=C(Nc1ccc([N+](=O)[O-])cc1Cl)c1cc(Br)cc(Cc2ccccc2)c1O", "note": "[TCMDC-124004]", "% Inhibition": 12.42}
{"smiles": "CCNc1cc(C)nc(Nc2ccccc2)n1", "note": "[TCMDC-134006]", "% Inhibition": 18.88}
{"smiles": "O=C(NC1CCN(CC2(c3ccc(Cl)cc3)CCCCC2)CC1)c1ccn[nH]1", "note": "[TCMDC-124828]", "% Inhibition": 65.33}
{"smiles": "COc1ccccc1CCN1CCC(CN(C)Cc2ccc(O)c(Cl)c2)CC1", "note": "[TCMDC-124611]", "% Inhibition": 14.29}
{"smiles": "N#Cc1cccc(NC(=O)Nc2ccc(CC(=O)N3CCc4cc(Cl)c(N5CCN(C/C=C/c6ccccc6)CC5)cc43)cc2)c1", "note": "[TCMDC-139476]", "% Inhibition": 12.28}
{"smiles": "COC(=O)c1cccc(CN(CCC(O)(C(F)(F)F)C(F)(F)F)C(=O)CC2CCCC2)c1", "note": "[TCMDC-133482]", "% Inhibition": 48.89}
{"smiles": "O=C(NC1CCN(CCC[C@]2(c3ccc(Cl)c(Cl)c3)CCCN(C(=O)c3ccccc3)C2)CC1)c1ccc(Cl)cc1", "note": "[TCMDC-141713]", "% Inhibition": -34.58}
{"smiles": "Nc1cc(-c2ccc(Br)cc2O)nc2ccccc12", "note": "[TCMDC-138932]", "% Inhibition": 61.65}
{"smiles": "Cc1cccc2nc(-c3ccc(-c4ccc(NC(=O)Nc5ccc(Cl)c(Cl)c5)cc4)s3)[nH]c12", "note": "[TCMDC-133273]", "% Inhibition": -52.78}
{"smiles": "COc1cccc(-c2ccc3ccnc(N)c3c2)c1", "note": "[TCMDC-133361]", "% Inhibition": 60.33}
{"smiles": "CN(C)CCCNc1nccc(N(C)c2ccc(NC(=O)Nc3cc(C(F)(F)F)ccc3F)cc2)n1", "note": "[TCMDC-141633]", "% Inhibition": 100.7}
{"smiles": "O=C(/C=C/c1ccc(Cl)c(Cl)c1)N1CCC(CN2CCC(c3nc4ccccc4n3CCCO)CC2)CC1", "note": "[TCMDC-140312]", "% Inhibition": -4.21}
{"smiles": "CN1CCC(C(=O)Nc2ccc(-c3cccc(-c4nc5ccc(C(F)(F)F)cc5[nH]4)c3)cc2)CC1", "note": "[TCMDC-132188]", "% Inhibition": -24.87}
{"smiles": "Nc1nc(N)c2c(ccn2Cc2cc3c(cc2Cl)OCO3)n1", "note": "[TCMDC-137328]", "% Inhibition": -14.37}
{"smiles": "CCN(CC)CCNc1c2ccc(Cl)cc2nc2ccc(OC)nc12", "note": "[TCMDC-137937]", "% Inhibition": -10.21}
{"smiles": "O=C(NCCCCN1CCC(c2ccc3c(c2OCCO)CCCC3)CC1)c1ccc2oc(-c3ccc(C(F)(F)F)cc3)cc2c1", "note": "[TCMDC-138771]", "% Inhibition": 113.6}
{"smiles": "O=C(/C=C/c1ccccc1Cl)NC1CCC(CN2CCC(c3c[nH]c4ccncc34)CC2)CC1", "note": "(stereo not shown) [TCMDC-140110]", "% Inhibition": 79.76}
{"smiles": "Cl.c1ccc2c(NCCOCCNc3c4ccccc4nc4ccccc34)c3ccccc3nc2c1", "note": "[TCMDC-124265]", "% Inhibition": 121.8}
{"smiles": "Cn1cnc(CCNC(=O)c2ccc(-c3cccc(-c4nc5cc(C(F)(F)F)ccc5[nH]4)c3)cc2)c1", "note": "[TCMDC-132493]", "% Inhibition": 1.105}
{"smiles": "O=C(Nc1cccc(CN2CCCN(Cc3cccc(O)c3)CC2)c1)c1ccc(-c2ccccc2)cc1", "note": "[TCMDC-141848]", "% Inhibition": 31.74}
{"smiles": "Cc1noc(C)c1-c1ccc2c(Nc3nccc4ccccc34)c(C(N)=O)cnc2c1", "note": "[TCMDC-136456]", "% Inhibition": 97}
{"smiles": "O=C(NCCc1cccc(F)c1)c1ccc(N2CCN(c3ccncc3)CC2)cn1", "note": "[TCMDC-135153]", "% Inhibition": 19.99}
{"smiles": "Nc1c(C(=O)NCCCCN2CCN(c3nsc4ccccc34)CC2)sc2ccccc12", "note": "[TCMDC-137254]", "% Inhibition": -32.13}
{"smiles": "COCC(C)n1c(C)cc(C(=O)CSc2nnc(Nc3ccccc3)s2)c1C", "note": "(stereo not drawn) [TCMDC-123611]", "% Inhibition": 2.084}
{"smiles": "COc1ccc(C)c(Nc2ccnc(Nc3ccc(-c4cnc[nH]4)cc3)n2)c1", "note": "[TCMDC-138695]", "% Inhibition": -34.59}
{"smiles": "COc1cccc(OCC2CCCN(CCCCNC(=O)c3ccc(NC(=O)c4ccc(Cl)cc4)cc3)C2)c1", "note": "(stereo not drawn) [TCMDC-138269]", "% Inhibition": 92.38}
{"smiles": "CN1CCC(Oc2ccc(CN3CC[C@H](NC(=O)c4ccc(Cl)c(Cl)c4)C3)c3ccccc23)C1", "note": "(stereo partly drawn) [TCMDC-140271]", "% Inhibition": 51.75}
{"smiles": "CC(C)CCN1CCC(Oc2ccc(NC(=O)c3ccccc3)cc2Cl)CC1", "note": "[TCMDC-133977]", "% Inhibition": 11.22}
{"smiles": "O=C(Nc1ccccc1)N(Cc1cccc(-c2cccc(CNCCc3ccccc3)c2)c1)C1CCN(Cc2ccccc2)CC1", "note": "[TCMDC-140587]", "% Inhibition": 90.55}
{"smiles": "Cc1cccc2[nH]c(-c3cccc(-c4cccc(NC(=O)CN5CCN(C)CC5)c4)c3)nc12", "note": "[TCMDC-136982]", "% Inhibition": 18.86}
{"smiles": "O=C(Nc1ccc(Cl)cc1)N(CC1CC2CCC(C1)N2Cc1ccc(C(F)(F)F)cc1)c1ccc(N2CCOCC2)c(F)c1", "note": "(stereo not drawn) [TCMDC-135859]", "% Inhibition": 42.25}
{"smiles": "O=C(Nc1cccc(-c2csc(NC(=O)c3ccc4ccccc4c3)n2)c1)c1ccc2ccccc2c1", "note": "[TCMDC-124033]", "% Inhibition": -5.611}
{"smiles": "CCN(CC)CCN(Cc1ccc(-c2ccc(C(F)(F)F)cc2)cc1)C(=O)Cn1cc(CCCc2cccc(F)c2F)c(=O)c2ccccc21", "note": "[TCMDC-141331]", "% Inhibition": 81.22}
{"smiles": "CC1CN(c2ccc(C(=O)NCC3CC3)cc2NC(=O)OCc2ccccc2)CC(C)O1", "note": "(stereo not shown) [TCMDC-134641]", "% Inhibition": 11.9}
{"smiles": "O=C(NC1CCCC1)c1ccc(N2CCC(NCc3cc4cc(Cl)ccc4[nH]3)CC2)cc1", "note": "[TCMDC-124662]", "% Inhibition": -4.187}
{"smiles": "Cc1ccc(C(=O)N2CCN(Cc3nccs3)CC2)cc1", "note": "[TCMDC-140738]", "% Inhibition": 3.888}
{"smiles": "CCn1cc(C(=O)O)c(=O)c2cc(F)c(N3CCN(S(=O)(=O)c4ccc(N)cc4)CC3)cc21", "note": "[TCMDC-125809]", "% Inhibition": 2.438}
{"smiles": "CC(CN(C)C)C(=O)Nc1cccc(-c2ccc(-c3nc4ccc(F)cc4[nH]3)cc2)c1", "note": "(stereo not drawn) [TCMDC-137106]", "% Inhibition": -31.14}
